According to article PMC7862700, “An all-to-all approach to the identification of sequence-specific readers for epigenetic DNA modifications on cytosine”:

Key:
Assay in all cases: DAPPL (digital affinity profiling via proximity ligation, sequencing); 10 mM Tris-HCl pH 7.5, 50 mM NaCl, 1 mM DTT, 4% glycerol, room temperature, 30 min; GST-TFs on glutathione beads, 16-mer random dsDNA library, 0.1% formaldehyde crosslink after washing; high values mean tight binding
FEV = biological target: T1, FEV (Homo sapiens, UniProt Q99581 1-238); details: protein: recombinant; tags: N-terminal GST; dsDNA, one strand shown
T1 sequence: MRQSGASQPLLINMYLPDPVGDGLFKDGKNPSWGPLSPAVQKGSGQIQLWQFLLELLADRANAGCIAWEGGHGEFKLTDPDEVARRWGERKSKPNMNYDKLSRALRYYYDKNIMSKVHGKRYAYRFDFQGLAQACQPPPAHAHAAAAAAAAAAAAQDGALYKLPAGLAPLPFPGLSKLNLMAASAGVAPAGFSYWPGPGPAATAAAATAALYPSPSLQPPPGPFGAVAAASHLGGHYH
How it was run: (§1)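 Binding signal is given per hexamer as its read frequency for a factor divided by its frequency in the tag-only sample. GST-fused human transcription factors were expressed in yeast, captured on glutathione beads, barcoded with DNA and pooled with that sample, then incubated with 200 nmole of a 16-mer random double-stranded DNA library in Tris/NaCl/DTT/glycerol buffer for 30 min at room temperature. The pools were then washed, crosslinked, proximity-ligated, amplified by PCR and sequenced on an Illumina NextSeq500.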

ETV5 = ETV5 (Homo sapiens, UniProt P41161 1-510); details: protein: recombinant; tags: N-terminal GST; dsDNA, one strand shown
How it was run: as §1

HSF1 = HSF1 (Homo sapiens, UniProt Q00613 1-529); details: protein: recombinant; tags: N-terminal GST; chain copies: 3; dsDNA, one strand shown
How it was run: as §1

SPIC = biological target: T2, SPIC (Homo sapiens, UniProt Q8N5J4 1-248); details: protein: recombinant; tags: N-terminal GST; dsDNA, one strand shown
T2 sequence: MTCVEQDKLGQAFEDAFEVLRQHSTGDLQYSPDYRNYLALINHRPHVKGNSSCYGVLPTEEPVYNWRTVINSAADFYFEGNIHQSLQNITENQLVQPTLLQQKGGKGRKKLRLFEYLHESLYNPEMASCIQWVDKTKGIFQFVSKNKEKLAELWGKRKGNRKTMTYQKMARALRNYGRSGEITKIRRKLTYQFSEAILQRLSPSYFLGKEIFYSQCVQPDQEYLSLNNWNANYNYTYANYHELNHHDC
How it was run: as §1

ELF4 = ELF4 (Homo sapiens, UniProt Q99607 1-663); details: protein: recombinant; tags: N-terminal GST; dsDNA, one strand shown
How it was run: as §1

ELK4 = biological target: T3, ELK4 (Homo sapiens, UniProt P28324-2 1-405); details: protein: recombinant; tags: N-terminal GST; dsDNA, one strand shown
T3 sequence: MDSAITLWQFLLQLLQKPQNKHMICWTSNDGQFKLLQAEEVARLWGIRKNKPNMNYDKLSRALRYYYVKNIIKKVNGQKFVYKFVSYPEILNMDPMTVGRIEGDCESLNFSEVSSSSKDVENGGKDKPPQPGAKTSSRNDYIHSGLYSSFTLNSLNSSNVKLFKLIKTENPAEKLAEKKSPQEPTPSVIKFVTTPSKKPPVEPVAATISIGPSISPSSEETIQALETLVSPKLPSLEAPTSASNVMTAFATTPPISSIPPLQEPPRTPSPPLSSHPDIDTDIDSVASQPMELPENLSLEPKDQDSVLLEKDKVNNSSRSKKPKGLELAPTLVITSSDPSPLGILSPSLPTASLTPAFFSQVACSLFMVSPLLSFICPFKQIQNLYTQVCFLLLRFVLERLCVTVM
How it was run: as §1

ETV2 = biological target: T4, ETV2 (Homo sapiens, UniProt O00321 1-342); details: protein: recombinant; tags: N-terminal GST; dsDNA, one strand shown
T4 sequence: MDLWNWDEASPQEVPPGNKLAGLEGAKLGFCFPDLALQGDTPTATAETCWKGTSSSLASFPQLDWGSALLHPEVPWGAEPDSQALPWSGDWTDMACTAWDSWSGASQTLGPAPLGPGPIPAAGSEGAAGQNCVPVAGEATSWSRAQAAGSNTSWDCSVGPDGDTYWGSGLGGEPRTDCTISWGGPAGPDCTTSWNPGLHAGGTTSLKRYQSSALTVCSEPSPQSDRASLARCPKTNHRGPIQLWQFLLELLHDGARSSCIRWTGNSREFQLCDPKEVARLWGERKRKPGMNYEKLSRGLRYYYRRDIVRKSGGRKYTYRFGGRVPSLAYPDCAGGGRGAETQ
How it was run: as §1

ELF3 = biological target: T5, ELF3 (Homo sapiens, UniProt P78545 1-371); details: protein: recombinant; tags: N-terminal GST; dsDNA, one strand shown
T5 sequence: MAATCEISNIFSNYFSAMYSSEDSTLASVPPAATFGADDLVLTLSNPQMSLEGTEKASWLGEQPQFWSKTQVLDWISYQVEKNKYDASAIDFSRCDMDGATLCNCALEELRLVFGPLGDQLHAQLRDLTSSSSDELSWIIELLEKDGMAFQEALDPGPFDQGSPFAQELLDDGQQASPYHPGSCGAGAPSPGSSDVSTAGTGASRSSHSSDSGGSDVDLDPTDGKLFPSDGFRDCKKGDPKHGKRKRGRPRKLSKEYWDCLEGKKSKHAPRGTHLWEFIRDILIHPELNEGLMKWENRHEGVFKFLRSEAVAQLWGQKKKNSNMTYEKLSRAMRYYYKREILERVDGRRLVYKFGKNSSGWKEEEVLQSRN
How it was run: as §1

CRX = CRX (Homo sapiens, UniProt O43186 1-299); details: protein: recombinant; tags: N-terminal GST; dsDNA, one strand shown
How it was run: as §1

ETV1 = ETV1 (Homo sapiens, UniProt P50549 1-477); details: protein: recombinant; tags: N-terminal GST; dsDNA, one strand shown
How it was run: as §1

ERF = biological target: T6, ERF (Homo sapiens, UniProt P50548 1-548); details: protein: recombinant; tags: N-terminal GST; dsDNA, one strand shown
T6 sequence: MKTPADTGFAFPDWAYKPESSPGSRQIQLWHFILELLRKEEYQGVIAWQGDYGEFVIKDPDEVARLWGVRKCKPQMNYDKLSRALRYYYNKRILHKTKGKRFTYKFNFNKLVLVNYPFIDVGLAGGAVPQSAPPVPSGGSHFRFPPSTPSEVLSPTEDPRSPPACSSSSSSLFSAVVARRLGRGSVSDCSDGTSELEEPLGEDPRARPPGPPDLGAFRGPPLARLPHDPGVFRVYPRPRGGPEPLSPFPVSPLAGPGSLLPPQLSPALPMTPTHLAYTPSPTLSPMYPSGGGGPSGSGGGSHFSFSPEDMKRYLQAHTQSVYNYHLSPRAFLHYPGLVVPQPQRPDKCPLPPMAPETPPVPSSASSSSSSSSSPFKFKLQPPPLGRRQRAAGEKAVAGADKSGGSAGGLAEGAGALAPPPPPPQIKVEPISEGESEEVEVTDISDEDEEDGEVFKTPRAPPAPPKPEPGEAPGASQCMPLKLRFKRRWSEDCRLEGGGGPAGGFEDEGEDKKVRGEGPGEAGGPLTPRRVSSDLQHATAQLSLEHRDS
How it was run: as §1

ETV3L = biological target: T7, ETV3L (Homo sapiens, UniProt Q6ZN32 1-361); details: protein: recombinant; tags: N-terminal GST; dsDNA, one strand shown
T7 sequence: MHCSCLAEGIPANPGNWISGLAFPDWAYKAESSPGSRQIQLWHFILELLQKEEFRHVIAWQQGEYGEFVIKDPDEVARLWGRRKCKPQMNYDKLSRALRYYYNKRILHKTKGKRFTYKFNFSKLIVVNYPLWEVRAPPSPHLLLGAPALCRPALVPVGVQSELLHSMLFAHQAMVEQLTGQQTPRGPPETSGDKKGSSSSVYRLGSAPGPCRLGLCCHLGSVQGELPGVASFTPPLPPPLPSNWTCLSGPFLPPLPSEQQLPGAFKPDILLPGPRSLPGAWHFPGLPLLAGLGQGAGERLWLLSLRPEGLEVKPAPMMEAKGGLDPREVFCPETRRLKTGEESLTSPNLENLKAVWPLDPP
How it was run: as §1

ETS2 = biological target: T8, ETS2 (Homo sapiens, UniProt P15036 1-469); details: protein: recombinant; tags: N-terminal GST; dsDNA, one strand shown
T8 sequence: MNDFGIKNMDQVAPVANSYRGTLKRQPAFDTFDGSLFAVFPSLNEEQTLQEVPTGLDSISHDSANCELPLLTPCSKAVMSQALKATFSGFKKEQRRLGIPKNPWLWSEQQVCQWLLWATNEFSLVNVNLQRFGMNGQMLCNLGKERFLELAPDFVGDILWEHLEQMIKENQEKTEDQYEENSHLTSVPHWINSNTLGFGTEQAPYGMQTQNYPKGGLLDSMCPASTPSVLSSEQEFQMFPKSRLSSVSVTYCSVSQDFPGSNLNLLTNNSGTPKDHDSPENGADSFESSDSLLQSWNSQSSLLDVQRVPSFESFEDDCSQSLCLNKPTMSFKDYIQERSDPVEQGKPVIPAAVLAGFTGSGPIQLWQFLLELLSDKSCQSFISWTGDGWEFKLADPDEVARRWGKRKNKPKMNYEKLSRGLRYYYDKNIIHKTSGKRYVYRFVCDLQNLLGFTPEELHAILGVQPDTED
How it was run: as §1

SPDEF = biological target: T9, SPDEF (Homo sapiens, UniProt O95238 1-335); details: protein: recombinant; tags: N-terminal GST; dsDNA, one strand shown
T9 sequence: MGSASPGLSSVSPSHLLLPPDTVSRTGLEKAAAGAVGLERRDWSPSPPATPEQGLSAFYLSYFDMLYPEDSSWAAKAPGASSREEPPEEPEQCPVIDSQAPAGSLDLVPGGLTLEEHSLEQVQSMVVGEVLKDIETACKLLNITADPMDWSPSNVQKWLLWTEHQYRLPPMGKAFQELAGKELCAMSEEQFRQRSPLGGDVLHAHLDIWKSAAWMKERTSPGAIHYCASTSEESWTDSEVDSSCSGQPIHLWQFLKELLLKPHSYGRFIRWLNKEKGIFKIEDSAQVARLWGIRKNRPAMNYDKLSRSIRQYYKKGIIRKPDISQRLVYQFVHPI
How it was run: as §1

ETV7 = biological target: T10, ETV7 (Homo sapiens, UniProt Q9Y603 1-341); details: protein: recombinant; tags: N-terminal GST; dsDNA, one strand shown
T10 sequence: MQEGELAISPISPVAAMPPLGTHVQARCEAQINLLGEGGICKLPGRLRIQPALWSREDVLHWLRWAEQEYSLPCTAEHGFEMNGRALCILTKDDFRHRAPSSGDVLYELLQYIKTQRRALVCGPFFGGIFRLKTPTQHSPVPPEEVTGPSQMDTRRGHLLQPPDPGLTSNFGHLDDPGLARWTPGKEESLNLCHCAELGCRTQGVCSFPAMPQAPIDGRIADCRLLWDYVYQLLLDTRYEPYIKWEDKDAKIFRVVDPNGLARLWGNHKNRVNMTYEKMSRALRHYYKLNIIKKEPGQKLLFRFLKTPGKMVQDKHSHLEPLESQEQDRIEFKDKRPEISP
How it was run: as §1

ELF5 = biological target: T11, ELF5 (Homo sapiens, UniProt Q9UKW6-2 1-255); details: protein: recombinant; tags: N-terminal GST; dsDNA, one strand shown
T11 sequence: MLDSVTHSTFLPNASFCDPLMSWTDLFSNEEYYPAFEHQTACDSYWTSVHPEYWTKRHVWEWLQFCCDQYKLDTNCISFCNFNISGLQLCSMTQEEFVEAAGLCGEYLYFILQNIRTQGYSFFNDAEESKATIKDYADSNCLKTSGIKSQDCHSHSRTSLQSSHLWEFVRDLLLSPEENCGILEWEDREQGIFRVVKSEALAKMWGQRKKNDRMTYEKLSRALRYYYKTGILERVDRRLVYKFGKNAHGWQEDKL
How it was run: as §1

ETV3 = biological target: T12, ETV3 (Homo sapiens, UniProt P41162-2 1-143); details: protein: recombinant; tags: N-terminal GST; dsDNA, one strand shown
T12 sequence: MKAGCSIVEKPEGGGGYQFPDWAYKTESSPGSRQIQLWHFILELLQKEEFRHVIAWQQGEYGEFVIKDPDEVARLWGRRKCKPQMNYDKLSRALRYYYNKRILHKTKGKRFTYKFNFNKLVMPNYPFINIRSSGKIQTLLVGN
How it was run: as §1

ETV6 = ETV6 (Homo sapiens, UniProt P41212 1-452); details: protein: recombinant; tags: N-terminal GST; dsDNA, one strand shown
How it was run: as §1

HSF1, sequence (Q00613 whole entry): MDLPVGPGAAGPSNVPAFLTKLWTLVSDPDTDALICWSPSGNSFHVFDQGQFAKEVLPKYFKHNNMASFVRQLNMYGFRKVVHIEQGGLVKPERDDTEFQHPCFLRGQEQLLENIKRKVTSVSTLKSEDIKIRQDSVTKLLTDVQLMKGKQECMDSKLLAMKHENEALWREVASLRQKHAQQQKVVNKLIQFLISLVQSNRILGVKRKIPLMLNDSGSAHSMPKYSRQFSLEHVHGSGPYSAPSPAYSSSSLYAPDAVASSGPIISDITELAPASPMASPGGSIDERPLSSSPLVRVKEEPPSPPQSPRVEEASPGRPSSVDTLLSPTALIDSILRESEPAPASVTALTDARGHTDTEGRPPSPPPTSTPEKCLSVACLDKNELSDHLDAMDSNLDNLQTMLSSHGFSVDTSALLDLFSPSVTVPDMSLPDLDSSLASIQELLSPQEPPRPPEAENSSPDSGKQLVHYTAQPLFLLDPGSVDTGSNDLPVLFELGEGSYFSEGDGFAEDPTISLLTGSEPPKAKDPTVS
ETV5, sequence (P41161 whole entry): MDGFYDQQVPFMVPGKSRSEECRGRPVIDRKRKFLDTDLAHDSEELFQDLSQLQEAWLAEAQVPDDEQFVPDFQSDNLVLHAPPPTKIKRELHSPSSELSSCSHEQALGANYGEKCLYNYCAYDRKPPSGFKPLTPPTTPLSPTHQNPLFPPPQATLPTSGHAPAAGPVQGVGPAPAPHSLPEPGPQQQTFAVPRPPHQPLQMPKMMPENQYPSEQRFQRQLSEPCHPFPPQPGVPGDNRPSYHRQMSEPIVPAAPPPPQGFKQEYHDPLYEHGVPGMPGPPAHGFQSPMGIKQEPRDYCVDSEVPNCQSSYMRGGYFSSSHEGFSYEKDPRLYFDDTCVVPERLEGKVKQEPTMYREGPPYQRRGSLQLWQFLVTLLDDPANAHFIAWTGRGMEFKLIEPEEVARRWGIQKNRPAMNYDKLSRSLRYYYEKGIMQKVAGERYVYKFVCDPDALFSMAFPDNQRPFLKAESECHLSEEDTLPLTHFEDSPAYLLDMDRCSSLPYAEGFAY
ETV6, sequence (P41212 whole entry): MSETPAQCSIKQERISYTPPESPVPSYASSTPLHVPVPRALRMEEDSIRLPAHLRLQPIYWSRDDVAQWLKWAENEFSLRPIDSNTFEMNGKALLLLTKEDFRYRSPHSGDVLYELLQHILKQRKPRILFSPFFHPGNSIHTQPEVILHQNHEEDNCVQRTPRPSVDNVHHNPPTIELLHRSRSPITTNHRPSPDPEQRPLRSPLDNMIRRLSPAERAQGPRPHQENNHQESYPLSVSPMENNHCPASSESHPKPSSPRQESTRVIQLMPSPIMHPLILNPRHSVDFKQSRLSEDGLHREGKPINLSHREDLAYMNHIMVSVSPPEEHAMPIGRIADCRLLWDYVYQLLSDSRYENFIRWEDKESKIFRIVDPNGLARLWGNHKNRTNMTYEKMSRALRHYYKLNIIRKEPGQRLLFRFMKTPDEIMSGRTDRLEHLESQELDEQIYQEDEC
CRX, sequence (O43186 whole entry): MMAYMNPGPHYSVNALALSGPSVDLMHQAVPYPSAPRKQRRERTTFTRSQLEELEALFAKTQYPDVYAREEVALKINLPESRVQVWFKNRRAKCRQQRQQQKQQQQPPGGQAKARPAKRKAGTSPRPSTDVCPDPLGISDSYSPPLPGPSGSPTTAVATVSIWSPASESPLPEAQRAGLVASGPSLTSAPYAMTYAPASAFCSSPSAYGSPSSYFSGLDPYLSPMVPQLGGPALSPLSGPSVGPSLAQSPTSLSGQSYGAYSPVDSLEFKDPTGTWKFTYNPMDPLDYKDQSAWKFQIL
ETV1, sequence (P50549 whole entry): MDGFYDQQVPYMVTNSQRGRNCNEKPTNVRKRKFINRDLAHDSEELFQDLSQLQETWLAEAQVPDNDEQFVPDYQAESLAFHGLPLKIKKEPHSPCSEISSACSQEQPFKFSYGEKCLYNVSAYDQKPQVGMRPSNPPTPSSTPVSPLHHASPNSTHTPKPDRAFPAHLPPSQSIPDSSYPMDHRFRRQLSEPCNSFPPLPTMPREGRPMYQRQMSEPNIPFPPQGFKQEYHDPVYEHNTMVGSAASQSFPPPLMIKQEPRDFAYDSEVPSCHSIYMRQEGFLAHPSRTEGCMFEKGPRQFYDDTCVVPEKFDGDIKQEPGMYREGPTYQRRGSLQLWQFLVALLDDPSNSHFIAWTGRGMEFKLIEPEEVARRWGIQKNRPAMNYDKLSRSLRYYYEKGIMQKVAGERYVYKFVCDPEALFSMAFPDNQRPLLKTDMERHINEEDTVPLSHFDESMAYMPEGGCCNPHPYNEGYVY
ELF4, sequence (Q99607 whole entry): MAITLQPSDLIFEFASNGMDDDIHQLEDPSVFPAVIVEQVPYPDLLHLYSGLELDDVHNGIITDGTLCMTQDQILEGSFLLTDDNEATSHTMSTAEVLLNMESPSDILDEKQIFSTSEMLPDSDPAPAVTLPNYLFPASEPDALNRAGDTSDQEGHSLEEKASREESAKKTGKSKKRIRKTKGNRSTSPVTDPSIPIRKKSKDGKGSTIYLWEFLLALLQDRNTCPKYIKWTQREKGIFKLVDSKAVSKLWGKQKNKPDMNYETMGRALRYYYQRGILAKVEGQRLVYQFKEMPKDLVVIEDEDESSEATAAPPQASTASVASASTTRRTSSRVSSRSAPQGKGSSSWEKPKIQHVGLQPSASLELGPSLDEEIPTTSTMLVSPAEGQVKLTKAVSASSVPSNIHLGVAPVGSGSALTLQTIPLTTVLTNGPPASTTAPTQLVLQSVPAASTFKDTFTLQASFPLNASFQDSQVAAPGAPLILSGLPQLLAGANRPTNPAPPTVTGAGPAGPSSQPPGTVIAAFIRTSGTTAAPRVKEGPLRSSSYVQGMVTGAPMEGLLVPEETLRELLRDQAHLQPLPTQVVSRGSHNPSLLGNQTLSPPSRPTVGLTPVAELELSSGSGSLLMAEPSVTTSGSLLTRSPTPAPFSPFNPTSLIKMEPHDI

Question: CTCATA was tested. Which binding signal (FEV) did it give?
Answer: The binding signal was 1.29 fold enrichment (6-mer frequency, TF over GST control).

Question: And the binding signal (ETV5)?
Answer: The binding signal was 1.37 fold enrichment (6-mer frequency, TF over GST control).

Question: And the binding signal (HSF1)?
Answer: The binding signal was 1.25 fold enrichment (6-mer frequency, TF over GST control).

Question: And the binding signal (SPIC)?
Answer: The binding signal was 1.46 fold enrichment (6-mer frequency, TF over GST control).

Question: What about the binding signal (ELF4) of the same sequence?
Answer: The binding signal was 1.41 fold enrichment (6-mer frequency, TF over GST control).

Question: What about the binding signal (ELK4) of the same sequence?
Answer: The binding signal was 1.35 fold enrichment (6-mer frequency, TF over GST control).

Question: And the binding signal (ETV2)?
Answer: Its binding signal is 1.44 fold enrichment (6-mer frequency, TF over GST control).

Question: And the binding signal (ELF3)?
Answer: The binding signal was 1.34 fold enrichment (6-mer frequency, TF over GST control).

Question: And the binding signal (CRX)?
Answer: The binding signal was 1.38 fold enrichment (6-mer frequency, TF over GST control).

Question: And the binding signal (ETV1)?
Answer: The binding signal was 1.39 fold enrichment (6-mer frequency, TF over GST control).

Question: What about the binding signal (ERF) of the same sequence?
Answer: Its binding signal is 1.35 fold enrichment (6-mer frequency, TF over GST control).

Question: And the binding signal (ETV3L)?
Answer: Its binding signal is 1.3 fold enrichment (6-mer frequency, TF over GST control).

Question: What about the binding signal (ETS2) of the same sequence?
Answer: The binding signal was 1.35 fold enrichment (6-mer frequency, TF over GST control).

Question: What about the binding signal (SPDEF) of the same sequence?
Answer: Its binding signal is 1.33 fold enrichment (6-mer frequency, TF over GST control).

Question: And the binding signal (ETV7)?
Answer: The binding signal was 1.32 fold enrichment (6-mer frequency, TF over GST control).

Question: And the binding signal (ELF5)?
Answer: Its binding signal is 1.39 fold enrichment (6-mer frequency, TF over GST control).

Question: What about the binding signal (ETV3) of the same sequence?
Answer: The binding signal was 1.26 fold enrichment (6-mer frequency, TF over GST control).

Question: And the binding signal (ETV6)?
Answer: The binding signal was 1.27 fold enrichment (6-mer frequency, TF over GST control).
